From PubChem BioAssay
IL-1B inflam inh = blocks inflammasome-driven IL-1 beta release | THP-1 LPS/ATP IL-1B secretion, AlphaLISA, 16 h; hits give low values | activity change, % at 57.5 µM | 360,000 tested, 4.7% active; in the data active = activity change below about -50%; inconclusive = mostly about -30% to -49%; note: % is set by controls: 0 for no effect and ±100 for the full control effect
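THP-1 cells pretreated 1 hr with compounds (up to 57.5 uM final), then stimulated with LPS (250 ng/mL final) plus ATP (1.25 mM final); secreted IL-1B measured by AlphaLISA after 16 hr, decreased signal indicating inhibition.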
TGFb inhibitor = inhibitors of TGF-b signaling | HepG2 CAGA-GFP TGF-b/SMAD3 reporter, GFP fluorescence, 18 h; TGF-beta stimulated, 500 pg/mL final | Potency, µM (doses to about 46.1 µM), for the others: top-dose activity, negative = inhibition, hits mostly inhibitors | 410,000 tested, 1.2% active; note: potency is the fitted concentration of half-maximal effect; % is set by controls: 0 for no effect and ±100 for the full control effect; nearly all actives have a fitted effect of over 65% in size
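HEPG2 CAGA-GFP, 1000 cells/well; 2 h settle, 37 C; cpd via pin tool; TGF-b 500 pg/mL final; 18 h, 37 C; GFP imaging ex488/em500-530; %Activity normalised to -TGF-b and +DMSO controls; CRC fit, curve class.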
HepG2 tox = HepG2 cytotoxicity, counter-screen for TGF-b inhibitors. 410,000 tested, 0.76% active. HepG2 CAGA-GFP viability, ATP luminescence, 18 h. Potency, µM (top dose mostly 46.1 µM), for the others: at the top dose activity change, negative = cytotoxicity, most hits filed as cytotoxic; note: potency is the fitted concentration of half-maximal effect
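HepG2 CAGA-GFP cells (1000/well, DMEM with 1% FBS) received compound, then TGF-beta at 500 pg/mL final, and were incubated 18 hours at 37 degrees C. Viability was read by CellTiter-Glo luminescence. Media-only wells were set as complete cell-killing and DMSO as no toxicity.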
DT40 TDP1 CPT = DT40-hTDP1 cell growth loss with CPT; chicken DT40 Tdp1-/-;hTDP1 cells + 20 nM CPT, ATP luminescence, 48 h; Potency, µM (titrated, usually from 46.2 µM), inactives show at the highest dose activity change, negative = growth inhibition, usual class: inhibitors; 420,000 tested, 12% active; note: potency is the fitted concentration of half-maximal effect; % is set by controls: 0 for no effect and ±100 for the full control effect; nearly all actives have a fitted effect of over 55% in size
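Cell growth measured by CellTiter-Glo luminescence after a minimum 48 h, 37 C compound exposure with 20 nM CPT in Tdp1-knockout DT40 cells stably expressing hTDP1, seeded 400/well; qHTS titration format.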
TDP1 inh = TDP1 (human) enzyme inhibition | Q9NUW8 | recombinant TDP1, AlphaScreen DNA substrate cleavage | Potency, µM (titrated, usually from 130 µM), without a hit: top-dose activity change, negative = inhibition, usual class: inhibitors | 350,000 tested, 0.28% active; note: potency is the fitted concentration of half-maximal effect; % is set by controls: 0 for no effect and ±100 for the full control effect; nearly all actives have a fitted effect of over 40% in size
Target sequence (Q9NUW8 whole entry, looked up): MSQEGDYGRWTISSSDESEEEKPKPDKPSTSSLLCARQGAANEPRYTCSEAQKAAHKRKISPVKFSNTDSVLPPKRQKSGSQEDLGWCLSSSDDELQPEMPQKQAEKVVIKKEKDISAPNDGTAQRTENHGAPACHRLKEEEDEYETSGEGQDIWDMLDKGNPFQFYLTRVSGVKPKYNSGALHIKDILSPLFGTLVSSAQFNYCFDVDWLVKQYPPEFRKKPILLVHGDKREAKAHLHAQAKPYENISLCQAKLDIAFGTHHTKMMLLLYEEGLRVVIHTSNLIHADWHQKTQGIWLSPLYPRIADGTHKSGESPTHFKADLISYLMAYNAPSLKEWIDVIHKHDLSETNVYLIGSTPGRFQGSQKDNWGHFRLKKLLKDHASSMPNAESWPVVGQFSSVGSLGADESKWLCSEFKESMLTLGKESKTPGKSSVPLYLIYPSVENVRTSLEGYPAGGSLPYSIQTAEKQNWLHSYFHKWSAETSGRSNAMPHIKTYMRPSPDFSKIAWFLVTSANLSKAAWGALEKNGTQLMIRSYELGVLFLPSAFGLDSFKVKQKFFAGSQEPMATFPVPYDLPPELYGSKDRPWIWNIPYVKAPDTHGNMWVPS
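Recombinant E. coli-expressed Tdp1 (1 nM) preincubated with compound 15 min at RT, then 5'-biotin/3'-phosphotyrosine-FITC DNA substrate (15 nM) added for 5 min. AlphaScreen beads (10 ug/ml) added, 10 min RT; tyrosine-FITC cleavage read as signal loss.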
DT40 TDP1 no CPT = qHTS for Inhibitors of human tyrosyl-DNA phosphodiesterase 1 (TDP1): qHTS in cells in absence of CPT. 420,000 tested, 15% active. DT40 Tdp1-/- hTDP1 cells, no CPT, ATP luminescence, 48 h. Potency, µM (titrated, usually from 46.2 µM), without a hit: at the highest dose activity change, negative = growth inhibition, usual class: inhibitors; note: potency is the fitted concentration of half-maximal effect; % is set by controls: 0 for no effect and ±100 for the full control effect; nearly all actives have a fitted effect of over 55% in size
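Chicken DT40 Tdp1-/- cells complemented with human TDP1, screened without camptothecin (DMSO vehicle only), 400 cells/well. Compounds pin-transferred, cells incubated at 37 °C for at least 48 hr. Growth read as ATP-dependent luminescence (CellTiter-Glo, 30 min at RT).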
* hit, by the source's call; ? = inconclusive; . = no result shown; [ ] = dose if it differs, or a comment. The list is not random: actives were taken first. Their share in the collection is about 18%. Unless noted, calls come from the whole dose curve; as a rule, active = well fitted curve in the direction sought with a large enough effect; inconclusive = small, poorly fitted or top-dose-only effect, or another doubt; inactive = no such curve, though single readings can be large; an effect the other way counts as inactive or inconclusive.

SMILES	IL-1B inflam inh	TGFb inhibitor	HepG2 tox	DT40 TDP1 CPT	TDP1 inh	DT40 TDP1 no CPT
CC1(C(=O)Nc2cccc3cccnc23)CCN1C(=O)CC1CC1 (configuration not stated)	20.5	-20.6%	-31.2%	-23.3%	.	-17.1%
COc1cccc(C(=O)N/N=C(\C)CC(=O)Nc2ccc(N(C)C)cc2)c1	-88.7*	?	-24.5%	-0.4%	7.8%	-2.3%
Oc1ccc(/C=N/Nc2ccnc3cc(Cl)ccc23)cc1O	79.7	?	-41.2%	13µM*	8.8%	13µM*
CC1Cc2ccccc2N1C(=O)CSc1nnc(-c2ccc(S(=O)(=O)N3CCCC3)cc2)o1 (configuration not stated)	19.3	-0.6%	1.3%	?	-3.1%	16.4µM*
Cc1oc(-c2ccc(Cl)cc2)cc1C(=O)N1CCC1(C)C(=O)O (configuration not stated)	-4.8	26.8%	-11.6%	29.1µM*	.	?
COc1ccc(/C(N)=N/OC(=O)c2c(-c3ccccc3Cl)noc2C)cc1OC	-91.5*	-12.1%	-48.9%	20.6µM*	4.6%	?
COc1ccc2c(c1)Cc1sc(NC(C)=O)nc1-2	-20.8	-2.5%	-6.9%	-13.3%	6.8%	4.2%
COc1ccc(C2/C=C\[C@H](O[Si](C)(C)C(C)(C)C)[C@H](C(C)C)CC(=O)N2Cc2ccccc2)cc1 (some centres not stated)	.	.	.	.	5.1%	.
COc1ccc(C(=O)/C=C2/c3ccccc3CC(C)(C)N2C)cc1	7.3	-27.0%	-13.5%	5.17µM*	5.9%	5.17µM*
O=C(/C=C/c1ccc(S(=O)(=O)NCc2ccco2)cc1)NCc1ccccc1Cl	?	0.0%	-12.1%	?	0.0%	18.4µM*
O=C(C[C@@H]1C/C=C\CC[C@@H](Cc2ccc(F)cc2)C(=O)OC[C@@H](Cc2ccccc2)NC1=O)NCCO	11.3	7.8%	-10.9%	14.6µM*	1.1%	?
O=C(NCCc1cnc[nH]1)c1ccc(-c2ccccc2)cc1	-54.5*	-2.3%	-32.1%	-41.1%	.	-10.4%
COc1ccc(COC(=O)c2ccc(Cl)c(S(=O)(=O)N3CC(C)OC(C)C3)c2)cc1 (configuration not stated)	2.3	-7.4%	2.1%	?	.	?
CCCCCNc1ncnc2c(C)[nH]nc12	68.2	7.9%	-5.1%	14.6µM*	.	23.1µM*
CCn1c(SCC(=O)N/N=C/c2ccc(OC)c(OC)c2)nc2ccccc21	6.5	41.7%	4.9%	?	0.0%	?
CC(=O)Nc1ccc(C(=O)/C=C/c2ccco2)cc1	-7.4	1.3%	-0.6%	20.6µM*	.	?
COc1ccccc1C(=O)C1CCCN(Cc2ccc(Oc3ncccn3)cc2)C1 (configuration not stated)	-19.8	-6.0%	-16.3%	-11.5%	2.6%	?
CC(C)(C)NC(=O)C1c2ccccc2OCC(=O)N1Cc1ccccn1 (configuration not stated)	27.4	.	.	-8.6%	.	-6.8%
Cc1ccc(NC(=O)CN2C(=O)CCc3cc(S(=O)(=O)N4CCOCC4)ccc32)c(C)c1	.	-0.2%	2.0%	-18.2%	3.8%	-14.9%
O=C(Nc1ccc(N2CCN(C(=O)c3ccco3)CC2)c(Cl)c1)c1cc2ccccc2o1	-105.0*	0.6%	-13.0%	4.11µM*	2.2%	8.2µM*
Cc1cccc(C2CC(c3ccc(Br)cc3)Nc3nc(N)nn32)c1 (configuration not stated)	-13.8	-10.3%	-52.1%	20.6µM*	5.2%	23.1µM*
O=C(/C=C/c1ccco1)NCC1(c2ccccc2)CCCC1	-4.4	0.0%	-2.7%	11.6µM*	-0.6%	?
COc1ccccc1C(=O)NC1(C(F)(F)F)C(=O)Nc2c1c(=O)[nH]c(=O)n2-c1ccc(F)cc1 (configuration not stated)	.	21.5%	-2.1%	.	1.9%	.
O=C(Oc1cccc2cccnc12)c1cccs1	122.6	?	-42.3%	0.92µM*	3.1%	0.82µM*
Cc1onc(-c2ccccc2Cl)c1C(=O)Oc1cc(F)cc(F)c1	.	20.1%	-1.6%	-16.2%	2.6%	-8.9%
SMILES	IL-1B inflam inh	TGFb inhibitor	HepG2 tox	DT40 TDP1 CPT	TDP1 inh	DT40 TDP1 no CPT
CC(C)(C)c1ccc(CC(=O)N2CCC2(C)C(=O)NCc2cccs2)cc1 (configuration not stated)	0.0	-28.6%	-14.3%	11.6µM*	.	10.3µM*
CCc1ccc(N2CC(C(=O)Nc3ccc4c(c3)OCO4)CC2=O)cc1 (configuration not stated)	23.3	-6.5%	-14.6%	-8.8%	-1.0%	-1.6%
COc1ccccc1OCC1CNC(=O)O1 (configuration not stated)	.	.	.	8.2%	.	5.6%
Cc1onc(-c2ccccc2Cl)c1C(=O)N1CCN(c2cccc(Cl)c2)CC1	71.0	-6.2%	12.1%	1.64µM*	3.9%	1.46µM*
CCN(CC)S(=O)(=O)c1ccc(NC2CCN(Cc3ccccc3)CC2)nc1	-6.0	-6.5%	-4.8%	?	0.1%	?
Cc1nc(/C(N)=N/OC(=O)c2c(-c3ccccc3Cl)noc2C)cs1	-88.6*	-4.2%	-63.1%	-26.3%	.	?
O=C(Nc1cc([N+](=O)[O-])ccc1N1CCOCC1)c1cccs1	3.4	7.3%	6.6%	-3.7%	0.2%	4.8%
COC(=O)C1CC23C=CCN4CCC5(c6ccccc6NC15C2C)C43 (configuration not stated)	38.1	?	2.9%	1.03µM*	.	1.3µM*
O=C(NCc1ccc2c(c1)OCO2)c1ccccc1Cl	-68.0*	22.0%	-6.9%	-3.2%	.	2.7%
CCN(Cc1cc(OC)c(OC)c(OC)c1)C(=S)Nc1cccc(SC)c1	40.2	-1.5%	-2.4%	?	2.9%	23.1µM*
Cc1ccc2nsnc2c1S(=O)(=O)Nc1cccc2cccnc12	.	.	.	.	22.1%	.
C(=C\c1ccncc1)/c1ccccc1	0.0	0.1%	6.2%	-2.5%	-3.8%	9.6%
O=C(Nc1cccc(-c2cccc(Cl)c2)c1)C1CCN(Cc2ccc(CO)o2)CC1	-81.0*	?	-55.5%	?	6.0%[56.1 µM]	?
CC1CN(C(=S)SCC(=O)c2ccc([N+](=O)[O-])cc2)CC(C)O1 (configuration not stated)	-22.9	10.5%	-9.4%	2.59µM*	.	5.17µM*
Cc1ccc(Cl)cc1N1CCN(C(=O)c2cnn(C(C)(C)C)c2C2CCN(C(=O)OC(C)(C)C)CC2)CC1	.	-20.2%	-26.4%	25.9µM*	1.1%	?
